This is an account of results in PubChem BioAssay.

Calls of active or inactive are those of the source.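 Rule for the calls, unless noted: active = inhibition above 20% together with a positive visual image hit; inconclusive = visual image hit but inhibition not above 20%; inactive = no visual image hit.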

One may read the inhibition as the change of the read-out against control, counted positive when it falls.

Assay [1] can be described thus: inhibitors of TNFa-induced NFkB p65 translocation, primary screen, imaging, HUVEC, MLSMR starter and 10KST1 sets (AID 438).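 For inhibition: signal is the nuclear over cytoplasmic p65 intensity ratio per well.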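 Note: compound added about 3h40 before a 20 min TNFalpha stimulation.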 As to conditions: HUVEC TNFa-induced p65 nuclear translocation; cell count: measured here: nuclei count (cytotoxicity indicator), at 2.08 µM; inhibition: at 2 µM, stronger effect = higher value, 0% TNFa-plus-vehicle, 100% no-TNFa wells.
A short description of assay [2]: reduction of polyQ htt aggregates in cells – imaging, exon1htt(103Q)mCFP cells, high-content imaging, primary screen (AID 483;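 active = visual image review flags a hit and inhibition of aggregation exceeds 20%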;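 note: compound exposure lasted 3 days before fixation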;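 for nuclei count: percent of the per-plate median nuclei count of sample wells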). As to conditions: exon1htt(103Q)mCFP cell line, aggregate imaging, at 2 µM; inhibition of aggregation: stronger effect = higher value; nuclei count: measured here: cell count, toxicity.
Assay [3] can be described thus: endothelial E-selectin expression blockers – imaging, HUVEC, immunofluorescence, MLSMR starter and 10KST1 sets, primary screen (AID 487;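 active = visually confirmed hit in the image check and inhibition above 20%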;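 for inhibition: signal is fraction of cell area covered by stained E-selectin grains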;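 for nuclei count: 100% = median nuclei count of all wells on the same plate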). As to conditions: HUVEC TNFalpha-induced E-selectin immunofluorescence imaging, at 2 µM; inhibition: stronger effect = higher value; nuclei count: measured here: cell number, toxicity.
For assay [4], the target named is Voltage-gated potassium channel subunit beta-2 (Rattus norvegicus) (UniProt P62483). The experiment in a line: inhibitors of rat Kvbeta2 reductase activity – biochemical, NADPH fluorescence, primary screen (AID 622;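 active = fluorescence slope higher than the sample average by over 3 SD, cut at about -0.22 in these data, passing the limit was not always enough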;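 note: slope of raw intensity against log time taken from 70 to 1610 s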). As to conditions: recombinant KvBeta, 4-cyanobenzaldehyde reduction, at 10 µM, stronger effect = higher value.
Chain of Voltage-gated potassium channel subunit beta-2 (Rattus norvegicus) (P62483 whole entry, looked up): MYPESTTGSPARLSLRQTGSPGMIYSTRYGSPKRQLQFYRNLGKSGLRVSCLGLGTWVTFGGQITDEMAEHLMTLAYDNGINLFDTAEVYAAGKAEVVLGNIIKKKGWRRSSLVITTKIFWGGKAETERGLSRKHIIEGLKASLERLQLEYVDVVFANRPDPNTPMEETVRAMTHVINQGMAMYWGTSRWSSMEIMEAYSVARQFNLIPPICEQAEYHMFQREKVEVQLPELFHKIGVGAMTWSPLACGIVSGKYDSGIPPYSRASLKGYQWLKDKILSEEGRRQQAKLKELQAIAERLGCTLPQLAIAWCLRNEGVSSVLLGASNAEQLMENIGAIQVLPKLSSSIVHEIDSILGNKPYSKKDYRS
Assay [5] has the same target. The assay is described as follows: enhancers of rat Kvbeta2 NADPH turnover – biochemical, NADPH fluorescence, primary screen (AID 623;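 active = NADPH fluorescence slope more negative than the mean of all samples by about 3 SD, 99.7% confidence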;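 note: fluorescence intensity change per second fitted from 20 to 320 s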). As to conditions: Recombinant KvBeta, NADPH fluorescence decrease slope, 10 min; at 10 µM; stronger effect = lower value.
In assay [6] the target is Alpha-2C adrenergic receptor (Homo sapiens) (UniProt P18825). The assay is described as follows: compounds altering alpha2C-coupled GIRK flux – cell-based, HEK293 alpha2C/GIRK1/2, thallium flux, primary screen (AID 624;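 active = fluorescence slope after compound addition differing from the mean of all screened samples at 99.7% confidence, in either direction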;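 note: slope of fluorescence ratio to pre-addition baseline per second over 15 to 24 s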). As to conditions: thallium flux BTC fluorescence, at 10 µM, actives lie on both sides.
Chain of Alpha-2C adrenergic receptor (Homo sapiens) (P18825 whole entry, looked up): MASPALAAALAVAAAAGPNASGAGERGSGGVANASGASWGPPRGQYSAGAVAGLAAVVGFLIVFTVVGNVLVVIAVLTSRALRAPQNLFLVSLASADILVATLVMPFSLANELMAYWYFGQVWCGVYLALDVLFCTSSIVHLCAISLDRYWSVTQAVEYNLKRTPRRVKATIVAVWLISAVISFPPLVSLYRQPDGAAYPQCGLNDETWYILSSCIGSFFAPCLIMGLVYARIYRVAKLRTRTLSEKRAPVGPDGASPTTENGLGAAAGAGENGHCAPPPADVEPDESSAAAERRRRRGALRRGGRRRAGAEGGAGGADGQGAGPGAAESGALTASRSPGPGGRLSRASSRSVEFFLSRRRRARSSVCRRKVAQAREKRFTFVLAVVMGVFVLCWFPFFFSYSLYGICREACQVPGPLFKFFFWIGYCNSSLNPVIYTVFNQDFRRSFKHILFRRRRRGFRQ
Assay [7] in a line: blockers of RIG-like receptor reporter activation – cell-based, Sendai virus stimulus, luciferase, 10K MLSCN set, TLR/RLR signaling modifier project, primary screen (AID 602276;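 active = inhibition at or above 50% at 10 µM; inactive = inhibition below 50%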;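 note: firefly luciferase from ISG56 promoter only with Renilla not read in this screen; 0% = Sendai virus plus DMSO and 100% = medium plus DMSO without virus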). As to conditions: HEK293 RL24 IRF3 luciferase reporter, at 10 µM, stronger effect = higher value. On the technique in general: A reporter such as luciferase makes a cellular process visible.
Assay [8] is described as follows: TLR3 IRF3 reporter activation blockers – cell-based, poly I:C stimulus, luciferase, 10K MLSCN set, primary screen (AID 602277;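 active = inhibition of the reporter signal at or above 50%; inactive = inhibition below 50%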). As to conditions: HEK293-TLR3 RL24 IRF3 luciferase reporter, at 10 µM, stronger effect = higher value.

Consider `Cc1cc(C)n(-c2nc3c(c(=O)[nH]c(=O)n3C)n2Cc2ccc(F)cc2)n1`, for which the cell count in assay [1] was found to be 402. The inhibition in assay [1] was 1.3% (inactive); in assay [3] it was -7.5% (inactive); in assay [7], 13% (inactive); in assay [8] it was 13.7% (inactive). For the same compound, the inhibition of aggregation in assay [2] was -21.6% (inactive). Moreover, the values for the nuclei count in assay [2] and in assay [3] were 94.4% and 102%, respectively. Besides, in assay [4], the fluorescence slope was -0.324 (inactive). Also, the NADPH fluorescence slope in assay [5] was -3.8e-05 (inactive). Besides, the slope in assay [6] is 0.00739 (inactive).
As for `COC(=O)n1c(=S)oc2cc(Cl)ccc21`, the cell count in assay [1] was determined as 673. In addition, the inhibition was 8.2% (inactive) in assay [1], 16.4% (inactive) in assay [3], 16.6% (inactive) in assay [7] and 31.1% (inactive) in assay [8]. The inhibition of aggregation in assay [2] is -25.1% (inactive). Moreover, the nuclei count in assay [2] came out at 106%; in assay [3] it was 93%. Besides, the fluorescence slope in assay [4] was -0.638 (inactive). The NADPH fluorescence slope in assay [5] is 1.8e-05 (inactive). For the same compound, in assay [6], the slope is 0.0107 (inactive).
Consider `O=C(Nc1ccccc1)C1=C(O)CC(c2ccoc2)CC1=Nc1ccccc1` (centres undefined), for which, in assay [1], the cell count stood at 321. Further, the inhibition in assay [1] is -2.1% (inactive); in assay [3] it was -80.4% (inactive); in assay [7] it was 4% (inactive); in assay [8], 16.9% (inactive). In addition, the inhibition of aggregation in assay [2] was 7.8% (inactive). In addition, the results for the nuclei count in assay [2] and in assay [3] were 94.4% and 121%, respectively. Also, in assay [4], the fluorescence slope is -0.422 (inactive). Besides, the NADPH fluorescence slope in assay [5] is -5.7e-05 (inactive). Also, the slope in assay [6] was 0.00565 (inactive).
Take `Cc1cc(C)c2c(=O)n(CC(=O)NCCCN3CCN(c4ccccc4F)CC3)sc2n1`: the cell count in assay [1] came to 725. Further, the inhibition in assay [1] was -2.8% (inactive); in assay [3], -81.4% (inactive); in assay [7] it was 12% (inactive); in assay [8], 34.1% (inactive). In assay [2], the inhibition of aggregation is 2.8% (inactive). Further, the nuclei count in assay [2] was found to be 105%; in assay [3], 119%. Besides, the fluorescence slope in assay [4] is -0.525 (inactive). In addition, the NADPH fluorescence slope in assay [5] is -4.4e-05 (inactive). Further, in assay [6], the slope is 0.00504 (inactive).
Take `CCOC(=O)C1C2C=CC3(CN(Cc4ccco4)C(=O)C13)O2` (centres undefined): in assay [1], the cell count turned out to be 480. Moreover, the inhibition was 5.5% (inactive) in assay [1], -57.8% (inactive) in assay [3], 13.9% (inactive) in assay [7] and 21.7% (inactive) in assay [8]. Also, the inhibition of aggregation in assay [2] is 16.2% (inactive). The results for the nuclei count in assay [2] and in assay [3] were 114% and 115%, respectively. Besides, the fluorescence slope in assay [4] is -0.469 (inactive). The NADPH fluorescence slope in assay [5] was -6.4e-05 (inactive). For the same compound, in assay [6], the slope is 0.00537 (inactive).
Regarding `Cc1cccc(NC(=O)COc2ccc(Br)cc2)n1`, the cell count in assay [1] amounted to 457. Further, the inhibition is -12.1% (inactive) in assay [1], 26.7% (inactive) in assay [3], 2.6% (inactive) in assay [7] and -9.96% (inactive) in assay [8]. Moreover, the inhibition of aggregation in assay [2] is -8.7% (inactive). Besides, the nuclei count in assay [2] worked out at 110%; in assay [3], 124%. For the same compound, in assay [4], the fluorescence slope is -0.437 (inactive). In assay [5], the NADPH fluorescence slope is 6.5e-05 (inactive). Further, in assay [6], the slope was 0.00667 (inactive).
Turning to `CCC(C)(C)NC(=O)CN(Cc1ccc2c(c1)OCO2)C(=O)CCC(=O)Nc1ccccn1`, the cell count in assay [1] was 517. In addition, the inhibition in assay [1] is -20.9% (inactive); in assay [3], -59.2% (inactive); in assay [7] it was 12.5% (inactive); in assay [8], 21.6% (inactive). The inhibition of aggregation in assay [2] is -0.5% (inactive). The nuclei count in assay [2] amounted to 92.4%; in assay [3] it was 114%. Moreover, in assay [4], the fluorescence slope is -0.403 (inactive). In assay [5], the NADPH fluorescence slope is -6.3e-05 (inactive). In addition, the slope in assay [6] was 0.00669 (inactive).
On to `CCCCS(=O)(=O)NC1=NCN(C2CCN(Cc3ccccc3)CC2)CN1`, for which, in assay [1], the cell count is 378. The inhibition in assay [1] is -2.1% (inactive); in assay [3] it was -23.1% (inactive); in assay [7], 4.05% (inactive); in assay [8] it was 18.7% (inactive). Besides, in assay [2], the inhibition of aggregation was 17.7% (inactive). Further, the nuclei count in assay [2] turned out to be 97.1%; in assay [3] it was 113%. Besides, the fluorescence slope in assay [4] is -0.572 (inactive). Besides, the NADPH fluorescence slope in assay [5] is -9.6e-05 (inactive). In assay [6], the slope was 0.00667 (inactive).
Regarding `CCCn1c(C)nc2c(c1=O)c1nc3ccccc3nc1n2CCc1ccccc1`, the cell count in assay [1] worked out at 470. For the same compound, the inhibition in assay [1] is -3.1% (inactive); in assay [3], -102% (inactive); in assay [7] it was 3.36% (inactive); in assay [8], 0.543% (inactive). Moreover, the inhibition of aggregation in assay [2] was 6.9% (inactive). In addition, the figures for the nuclei count in assay [2] and in assay [3] were 100% and 222%, respectively. Further, the fluorescence slope in assay [4] is -0.303 (inactive). In addition, the NADPH fluorescence slope in assay [5] was 2.6e-05 (inactive). For the same compound, the slope in assay [6] is 0.00428 (inactive).
Take `NC(=O)c1ccccc1NC(=O)CN1CCOCC1`: the cell count in assay [1] was 658. In addition, the inhibition in assay [1] was -24.7% (inactive); in assay [3], -46.9% (inactive); in assay [7] it was 21.2% (inactive); in assay [8] it was 20.7% (inactive). For the same compound, the inhibition of aggregation in assay [2] is -45.9% (inactive). Further, the nuclei count in assay [2] was 124%; in assay [3], 105%. For the same compound, in assay [4], the fluorescence slope was -0.492 (inactive). Besides, in assay [5], the NADPH fluorescence slope was -3.8e-05 (inactive). Further, in assay [6], the slope was 0.00501 (inactive).
As for `Cc1ccc(-c2ccc(SCC(=O)Nc3nonc3C)nn2)cc1`, the cell count in assay [1] worked out at 413. Moreover, the inhibition in assay [1] is 2.2% (inactive); in assay [3], -24.8% (inactive); in assay [7], 9.6% (inactive); in assay [8] it was 15.8% (inactive). Also, in assay [2], the inhibition of aggregation was -2% (inactive). Moreover, the nuclei count came out at 103% in assay [2] and 108% in assay [3]. In assay [4], the fluorescence slope is -0.283 (inactive). In assay [5], the NADPH fluorescence slope was -5.6e-05 (inactive). The slope in assay [6] is 0.00591 (inactive).
Regarding `O=S(=O)(c1cccs1)N1CCN(Cc2nc3ccccc3s2)CC1`, the cell count in assay [1] was 283. In addition, the inhibition was 3.3% (inactive) in assay [1], 1% (inactive) in assay [3], -3.64% (inactive) in assay [7] and -4.76% (inactive) in assay [8]. Besides, the inhibition of aggregation in assay [2] is -5.8% (inactive). The nuclei count is 99.8% in assay [2] and 90.9% in assay [3]. For the same compound, in assay [4], the fluorescence slope was -0.556 (inactive). Moreover, the NADPH fluorescence slope in assay [5] was 3e-05 (inactive). Further, the slope in assay [6] is 0.00461 (inactive).
On to `CCCNC(=O)c1ccccc1NC(=O)CN(c1ccccc1OCC)S(C)(=O)=O`, for which the cell count in assay [1] amounted to 654. In addition, the inhibition in assay [1] is -8.2% (inactive); in assay [3], -142% (inactive); in assay [7], -1.76% (inactive); in assay [8], 20.9% (inactive). Further, the inhibition of aggregation in assay [2] was -11% (inactive). Also, the results for the nuclei count in assay [2] and in assay [3] were 105% and 102%, respectively. In addition, in assay [4], the fluorescence slope is -0.465 (inactive). The NADPH fluorescence slope in assay [5] was -5.5e-06 (inactive). The slope in assay [6] is 0.00349 (inactive).
For `O=C(CS(=O)(=O)c1cn(Cc2ccc(Cl)cc2)c2ccccc12)N1CCCC1`, the cell count in assay [1] is 654. The inhibition is -3.9% (inactive) in assay [1], 13.5% (inactive) in assay [3], 15.4% (inactive) in assay [7] and 34% (inactive) in assay [8]. Besides, the inhibition of aggregation in assay [2] is -11.8% (inactive). Moreover, the results for the nuclei count in assay [2] and in assay [3] were 116% and 111%, respectively. The fluorescence slope in assay [4] was -0.538 (inactive). Besides, in assay [5], the NADPH fluorescence slope was -3.5e-05 (inactive). The slope in assay [6] is 0.00627 (inactive).
